{"source": "PubChem BioAssay (NCATS)", "key": {"[1]": {"test": "Cell Viability - N2a (AID 540; active = well fitted curve in the direction sought with a large enough effect; an effect the other way counts as inactive or inconclusive; note: nearly all actives have a fitted effect of over 45% in size)", "details": "N2a mouse neuroblastoma cell viability; activity change, negative = cytotoxicity: at 92.2 µM (top of the series)", "method_in_brief": "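First, 1500 N2a cells per well incubate 5 hr at 37 °C; next, compounds are added and incubated 40 hr at 37 °C; finally CellTiter-Glo is added and luminescence read after 20 min, with AC50 derived by Hill modeling.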"}, "[2]": {"test": "Cell Viability - LYMP2-016 (AID 984; active = well fitted curve in the direction sought with a large enough effect; an effect the other way counts as inactive or inconclusive; note: nearly all actives have a fitted effect of over 55% in size)", "method_in_brief": "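Concentration-dependent ATP depletion measured in LYMP2-016 lymphoblastoid cells, 24 h, 37 C; luciferase-based luminescent detection; Hill-equation AC50.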"}, "[3]": {"molecular_target": "Estrogen receptor (Homo sapiens) (UniProt P03372)", "sequence (P03372 whole entry, looked up)": "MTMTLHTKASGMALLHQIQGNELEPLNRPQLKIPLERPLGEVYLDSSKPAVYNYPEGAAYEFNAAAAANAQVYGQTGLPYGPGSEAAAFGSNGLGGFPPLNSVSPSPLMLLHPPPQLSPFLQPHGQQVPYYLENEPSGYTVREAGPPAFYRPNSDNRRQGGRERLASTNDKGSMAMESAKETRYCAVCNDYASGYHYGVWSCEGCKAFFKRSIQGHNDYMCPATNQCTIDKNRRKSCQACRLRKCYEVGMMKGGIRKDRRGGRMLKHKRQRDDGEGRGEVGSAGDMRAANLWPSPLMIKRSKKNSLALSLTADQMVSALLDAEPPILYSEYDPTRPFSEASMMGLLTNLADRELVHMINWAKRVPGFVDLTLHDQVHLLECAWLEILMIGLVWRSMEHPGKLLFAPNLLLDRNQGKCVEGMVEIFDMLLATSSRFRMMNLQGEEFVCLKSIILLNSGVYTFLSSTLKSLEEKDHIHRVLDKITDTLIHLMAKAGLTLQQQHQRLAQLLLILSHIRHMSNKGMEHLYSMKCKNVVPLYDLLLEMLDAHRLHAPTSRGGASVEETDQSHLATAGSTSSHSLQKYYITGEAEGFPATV", "test": "qHTS assay for small molecule agonists of estrogen receptor alpha signaling (AID 588514); note: nearly all actives have a fitted effect of over 70% in size", "method_in_brief": "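Reporter-gene assay. […] controls beta-lactamase in HEK 293 GripTite cells; after 18 hrs with compound, CCF4 substrate is added for 2 hrs and fluorescence is read.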"}, "[4]": {"molecular_target": "Bile acid receptor (Homo sapiens) (UniProt Q96RI1)", "sequence (Q96RI1 whole entry, looked up)": "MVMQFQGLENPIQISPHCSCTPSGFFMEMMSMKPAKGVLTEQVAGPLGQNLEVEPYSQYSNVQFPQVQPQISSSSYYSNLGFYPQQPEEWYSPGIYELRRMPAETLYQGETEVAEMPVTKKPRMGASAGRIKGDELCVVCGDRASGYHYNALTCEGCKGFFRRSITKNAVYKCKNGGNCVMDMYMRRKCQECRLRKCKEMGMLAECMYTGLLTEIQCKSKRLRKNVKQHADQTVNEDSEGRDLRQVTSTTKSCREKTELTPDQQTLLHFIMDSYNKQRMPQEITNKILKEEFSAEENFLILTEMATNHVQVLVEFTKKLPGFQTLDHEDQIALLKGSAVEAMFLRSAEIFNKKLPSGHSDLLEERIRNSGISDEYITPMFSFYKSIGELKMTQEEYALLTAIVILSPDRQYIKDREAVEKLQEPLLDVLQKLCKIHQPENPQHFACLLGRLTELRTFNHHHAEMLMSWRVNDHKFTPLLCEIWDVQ", "test": "qHTS assay for small molecule antagonists of farnesoid X receptor signaling (AID 588526)", "method_in_brief": "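Beta-lactamase reporter antagonist mode: HEK293T FXR-UAS-bla cells, titrated compound, CDCA stimulation, 16 h 37 C, CCF4 dye 2 h RT. Data normalized to CDCA 50 uM and DMSO; Hill-fit IC50.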"}, "[5]": {"molecular_target": "Vitamin D3 receptor (Homo sapiens) (UniProt P11473)", "sequence (P11473 whole entry, looked up)": "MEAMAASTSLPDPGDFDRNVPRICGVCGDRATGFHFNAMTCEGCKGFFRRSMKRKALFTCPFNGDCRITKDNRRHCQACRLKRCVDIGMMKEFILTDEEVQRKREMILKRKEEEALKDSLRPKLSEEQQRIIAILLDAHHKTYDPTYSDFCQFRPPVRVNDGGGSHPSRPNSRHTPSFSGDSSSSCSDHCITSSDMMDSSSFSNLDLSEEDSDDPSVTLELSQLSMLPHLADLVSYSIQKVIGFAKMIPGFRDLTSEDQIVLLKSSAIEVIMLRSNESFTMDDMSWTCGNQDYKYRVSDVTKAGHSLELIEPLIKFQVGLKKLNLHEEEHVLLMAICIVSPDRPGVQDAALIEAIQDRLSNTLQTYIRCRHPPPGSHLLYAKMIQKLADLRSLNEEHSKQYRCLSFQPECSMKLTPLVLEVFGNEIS", "test": "qHTS assay for small molecule antagonists of vitamin D receptor signaling (AID 588541);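 note: receptor activated by calcitriol during compound treatment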", "method_in_brief": "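Antagonist-mode beta-lactamase reporter assay: HEK293T VDR-UAS-bla cells were exposed to titrated compound alongside 1-alpha,25-dihydroxyvitamin D3 at 3 nM final for 16 h. Values were normalized to the 50 nM agonist control and DMSO basal, with IC50 and efficacy from Hill equation fits.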"}, "[6]": {"test": "qHTS assay for small molecule agonists of the antioxidant response element (ARE) signaling pathway (AID 651741; active = well fitted activation curve with a large enough effect in the signal ratio; the % refers to the signal ratio)", "method_in_brief": "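Seeding 2,000 ARE-bla HepG2 cells per well preceded a 5 h incubation at 37 C/5% CO2 and a 16 h compound exposure at 37 C. Beta-lactamase reporter activity was then quantified by fluorescence after 2 h with LiveBLAzer B/G FRET substrate.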"}, "[7]": {"test": "Cellular Toxicity (caspase-3) HUV-EC-C (AID 656; active = well fitted curve in the direction sought with a large enough effect; an effect the other way counts as inactive or inconclusive)", "method_in_brief": "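Concentration-dependent caspase 3/7 induction was assessed in HUV-EC-C cells exposed for 16 hours. Data scaled between DMSO and tamoxifen (100 uM) controls.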"}, "[8]": {"molecular_target": "Glucocorticoid receptor (Homo sapiens) (UniProt P04150)", "sequence (P04150 whole entry, looked up)": "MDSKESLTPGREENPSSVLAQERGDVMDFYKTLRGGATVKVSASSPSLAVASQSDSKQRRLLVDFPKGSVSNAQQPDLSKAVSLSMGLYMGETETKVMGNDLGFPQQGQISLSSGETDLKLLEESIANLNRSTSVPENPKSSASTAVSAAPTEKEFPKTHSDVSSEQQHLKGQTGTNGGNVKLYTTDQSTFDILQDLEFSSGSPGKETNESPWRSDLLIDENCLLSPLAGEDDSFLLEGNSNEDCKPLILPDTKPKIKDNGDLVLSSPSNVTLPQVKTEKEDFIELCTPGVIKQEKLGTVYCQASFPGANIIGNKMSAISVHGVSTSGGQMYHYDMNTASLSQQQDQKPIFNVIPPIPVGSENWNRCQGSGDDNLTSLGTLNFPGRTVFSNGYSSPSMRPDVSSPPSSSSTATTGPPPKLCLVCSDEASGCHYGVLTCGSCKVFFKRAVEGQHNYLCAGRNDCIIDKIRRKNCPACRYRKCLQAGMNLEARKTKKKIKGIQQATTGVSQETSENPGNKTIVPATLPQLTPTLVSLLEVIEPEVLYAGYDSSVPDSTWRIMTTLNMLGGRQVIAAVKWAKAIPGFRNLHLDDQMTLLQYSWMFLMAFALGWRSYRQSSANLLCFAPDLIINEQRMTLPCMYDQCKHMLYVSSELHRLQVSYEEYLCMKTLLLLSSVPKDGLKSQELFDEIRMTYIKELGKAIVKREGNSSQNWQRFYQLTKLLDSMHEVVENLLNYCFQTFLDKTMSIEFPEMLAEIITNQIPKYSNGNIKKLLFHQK", "test": "qHTS assay for small molecule antagonists of glucocorticoid receptor signaling (AID 588533; active = well fitted inhibition curve with a large enough effect in the signal ratio, with a control signal flat, not every such curve was filed as active; the % refers to the signal ratio)", "method_in_brief": "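Antagonist-mode qHTS: compound titrations added to GRE-bla HeLa cells, then dexamethasone 2 nM final; 18 h, 37 C. CCF4 FRET fluorescence normalized to dexamethasone and DMSO; IC50 from Hill fit.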"}, "[9]": {"test": "qHTS assay for small molecule antagonists of peroxisome proliferator-activated receptor delta signaling (AID 588535; active = well fitted inhibition curve with a large enough effect in the signal ratio, with a control signal flat, not every such curve was filed as active; the % refers to the signal ratio;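 for max response: cells co-treated with a PPAR-delta agonist as stimulator during compound exposure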)", "details": "HEK293T PPARd-UAS-bla, beta-lactamase FRET ratio, 18 h; 460 nm channel", "method_in_brief": "(§1)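 Cell-based beta-lactamase assay in antagonist mode: 4000 HEK293T PPAR-delta-UAS-bla cells per well, 5 hr preincubation then 18 hr compound incubation at 37 C. IC50 obtained by Hill equation fitting.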"}, "[10]": {"molecular_target": "Peroxisome proliferator-activated receptor delta (Homo sapiens) (UniProt Q03181)", "sequence (Q03181 whole entry, looked up)": "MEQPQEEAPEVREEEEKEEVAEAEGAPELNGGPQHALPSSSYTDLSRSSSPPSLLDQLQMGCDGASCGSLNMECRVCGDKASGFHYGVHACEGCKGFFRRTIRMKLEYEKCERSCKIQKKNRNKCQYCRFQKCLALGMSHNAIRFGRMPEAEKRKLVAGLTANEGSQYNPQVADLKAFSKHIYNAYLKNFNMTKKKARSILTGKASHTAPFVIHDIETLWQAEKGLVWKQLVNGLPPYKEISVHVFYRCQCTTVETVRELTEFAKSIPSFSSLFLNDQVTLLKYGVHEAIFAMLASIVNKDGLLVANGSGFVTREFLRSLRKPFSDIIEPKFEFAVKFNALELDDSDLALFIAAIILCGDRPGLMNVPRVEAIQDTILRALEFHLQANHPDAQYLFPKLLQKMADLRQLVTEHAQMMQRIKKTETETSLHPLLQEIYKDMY", "test": "qHTS assay for small molecule antagonists of peroxisome proliferator-activated receptor delta signaling (AID 588535)", "method_in_brief": "as §1"}, "[11]": {"molecular_target": "Peroxisome proliferator-activated receptor gamma (Homo sapiens) (UniProt P37231)", "sequence (P37231 whole entry, looked up)": "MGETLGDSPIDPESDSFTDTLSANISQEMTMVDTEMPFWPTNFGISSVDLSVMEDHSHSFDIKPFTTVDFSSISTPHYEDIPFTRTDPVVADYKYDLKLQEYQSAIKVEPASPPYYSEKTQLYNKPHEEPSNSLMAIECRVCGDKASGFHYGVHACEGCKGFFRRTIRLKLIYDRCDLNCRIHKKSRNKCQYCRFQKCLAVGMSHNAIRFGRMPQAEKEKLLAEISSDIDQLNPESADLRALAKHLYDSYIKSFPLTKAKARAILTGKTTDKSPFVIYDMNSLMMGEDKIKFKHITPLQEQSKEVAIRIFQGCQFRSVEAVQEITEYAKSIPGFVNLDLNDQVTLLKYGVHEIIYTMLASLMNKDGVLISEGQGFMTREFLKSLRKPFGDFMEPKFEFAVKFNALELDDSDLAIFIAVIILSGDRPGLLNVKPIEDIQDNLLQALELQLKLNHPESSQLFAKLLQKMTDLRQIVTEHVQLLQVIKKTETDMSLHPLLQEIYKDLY", "test": "qHTS assay for small molecule antagonists of peroxisome proliferator-activated receptor gamma signaling (AID 588537; active = well fitted inhibition curve with a large enough effect in the signal ratio, with a control signal flat, not every such curve was filed as active; the % refers to the signal ratio)", "method_in_brief": "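Inhibitors of agonist-stimulated UAS-bla reporter activity were sought in HEK293 cells; rosiglitazone (50 nM) defined full signal and DMSO baseline. Curves fitted to Hill model gave IC50 and efficacy.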"}, "[12]": {"molecular_target": "Nuclear receptor ROR-gamma (Homo sapiens) (UniProt P51449)", "sequence (P51449 whole entry, looked up)": "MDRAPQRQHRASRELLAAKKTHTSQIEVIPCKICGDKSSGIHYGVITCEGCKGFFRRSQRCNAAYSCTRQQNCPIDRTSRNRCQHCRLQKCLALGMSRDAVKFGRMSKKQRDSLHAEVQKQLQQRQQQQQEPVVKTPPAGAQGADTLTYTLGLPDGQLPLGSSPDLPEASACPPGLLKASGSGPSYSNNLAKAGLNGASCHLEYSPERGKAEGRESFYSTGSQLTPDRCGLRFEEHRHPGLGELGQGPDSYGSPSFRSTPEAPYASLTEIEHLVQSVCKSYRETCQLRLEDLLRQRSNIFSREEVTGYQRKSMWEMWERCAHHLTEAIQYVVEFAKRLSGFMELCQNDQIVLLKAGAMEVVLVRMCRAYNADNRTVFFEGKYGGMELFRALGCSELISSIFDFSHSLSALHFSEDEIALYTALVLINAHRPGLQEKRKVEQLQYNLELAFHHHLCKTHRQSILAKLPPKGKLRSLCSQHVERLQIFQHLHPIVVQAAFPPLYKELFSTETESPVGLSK", "test": "qHTS assay for small molecule antagonists of the retinoid-related orphan receptor gamma (ROR-gamma) signaling pathway (AID 651802; active = well fitted curve in the direction sought with a large enough effect; an effect the other way counts as inactive or inconclusive)", "method_in_brief": "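Antagonism is scored as a fall in luminescence from a RORE-luciferase reporter in CHO cells expressing ROR under a TET-inducible promoter, measured 16hr after doxycycline induction in the presence of compound.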"}, "[13]": {"test": "Cell Viability - LYMP2-018 (AID 985; active = well fitted curve in the direction sought with a large enough effect; an effect the other way counts as inactive or inconclusive)", "method_in_brief": "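Acute cytotoxicity is scored as a concentration-dependent drop in intracellular ATP after 24 hr exposure of the lymphoblastoid line in complete culture medium, measured by luciferase luminescence. Potency is expressed as AC50 from Hill modelling.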"}, "[14]": {"test": "qHTS assay to identify small molecules that stimulate interleukin-8 (IL-8) secretion (AID 651758; active = well fitted activation curve with a large enough effect in the signal ratio; the % refers to the signal ratio)", "method_in_brief": "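Secreted IL-8 measured by TR-FRET sandwich (cryptate and XL665 antibodies) from THP-1 cells exposed to compound overnight (16 hrs, 37 C).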"}}, "note": "Several values for one entry are separate records, joined by “and”; a condition that tells them apart may be missing. Identical values can stand only once. Records with an inconclusive call do not appear. Entries that show only a call come without a potency. Activity calls are given as the source filed them. Unless noted, calls come from the whole dose curve."}
{"smiles": "Nc1ccc(S(=O)(=O)O)cc1", "values": [{"measurement": "activity change, negative = cytotoxicity", "setting": "[1]", "result": "-1.94% (inactive)"}, {"measurement": "Potency", "setting": "[2]", "result": "inactive"}, {"measurement": "Potency", "setting": "[3]", "result": "inactive"}, {"measurement": "outcome", "setting": "[4]", "result": "inactive"}, {"measurement": "outcome", "setting": "[5]", "result": "inactive"}, {"measurement": "Potency", "setting": "[6]", "result": "inactive"}]}
{"smiles": "CC(=O)OC/C=C(\\C)CCC=C(C)C", "values": [{"measurement": "activity change, negative = cytotoxicity", "setting": "[1]", "result": "-0.528% (inactive)"}, {"measurement": "outcome", "setting": "[7]", "result": "inactive"}, {"measurement": "Potency", "setting": "[2]", "result": "inactive"}, {"measurement": "Potency", "setting": "[3]", "result": "inactive"}, {"measurement": "Potency", "setting": "[8]", "result": "inactive"}, {"measurement": "max response", "setting": "[9]", "result": "-10.2% and 0.451%"}, {"measurement": "Potency", "setting": "[10]", "result": "inactive"}, {"measurement": "outcome", "setting": "[11]", "result": "inactive"}, {"measurement": "Potency", "setting": "[12]", "result": "inactive"}]}
{"smiles": "COC(=O)CCCCC(=O)OC", "values": [{"measurement": "Potency", "setting": "[13]", "result": "inactive"}, {"measurement": "Potency", "setting": "[3]", "result": "inactive"}, {"measurement": "outcome", "setting": "[4]", "result": "inactive"}, {"measurement": "Potency", "setting": "[8]", "result": "inactive"}, {"measurement": "max response", "setting": "[9]", "result": "25.3% and -0.778%"}, {"measurement": "Potency", "setting": "[10]", "result": "inactive"}, {"measurement": "outcome", "setting": "[11]", "result": "inactive"}, {"measurement": "outcome", "setting": "[5]", "result": "inactive"}, {"measurement": "Potency", "setting": "[14]", "result": "inactive"}, {"measurement": "Potency", "setting": "[12]", "result": "inactive"}]}
